CYP2C19 inhib: human CYP2C19 inhibition; P33261; CYP2C19 Supersomes, luciferin-H EGE luminescence, 30 min; inhibition, % at 5 µM; 96,000 compounds, 21% hits; AID 778;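 active means CYP2C19 inhibition above a set limit at 5 µM in the primary screen, cut at about 50% in these data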
Target sequence (P33261 whole entry, looked up): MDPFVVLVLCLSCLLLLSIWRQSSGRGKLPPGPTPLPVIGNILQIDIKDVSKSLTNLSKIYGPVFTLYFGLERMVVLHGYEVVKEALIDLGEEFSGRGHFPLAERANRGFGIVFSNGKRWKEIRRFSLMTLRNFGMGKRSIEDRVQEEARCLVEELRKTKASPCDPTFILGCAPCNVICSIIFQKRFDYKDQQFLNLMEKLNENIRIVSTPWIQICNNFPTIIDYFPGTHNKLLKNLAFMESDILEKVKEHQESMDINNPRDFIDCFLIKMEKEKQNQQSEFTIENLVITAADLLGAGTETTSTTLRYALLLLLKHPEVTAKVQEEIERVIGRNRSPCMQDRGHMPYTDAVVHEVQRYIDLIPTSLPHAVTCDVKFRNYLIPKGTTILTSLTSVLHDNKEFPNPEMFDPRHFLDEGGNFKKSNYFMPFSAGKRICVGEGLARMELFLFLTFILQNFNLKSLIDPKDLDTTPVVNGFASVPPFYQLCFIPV
CYP2C9 inh: blocks human cytochrome P450 2C9 | P11712 | CYP2C9 Supersomes, luciferin-H conversion, luminescence | inhibition, % at 5 µM | 96,000 compounds, 20% hits | AID 777;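 active means blocking of liver enzyme CYP2C9 beyond about 50% at 5 µM, limit read from the data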
PostGolgi ctrl: growth of the yeast control strain, post-Golgi counter-screen | efflux-deficient yeast background strain, growth absorbance A615, 16 h | inhibition, % at 10 µM | 98,000 compounds, 5% hits
PostGolgi yeast: growth inhibition of a yeast mutant, post-Golgi transport screen; post-Golgi transport phenotypic cell assay; inhibition, % at 10 µM; 98,000 compounds, 0.9% hits;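 further: yeast cells grown in 1536-well plates; yeast grown about 18 h at 30C before absorbance read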
CYP2C9 act: increases human cytochrome P450 2C9 activity; P11712; 96,000 compounds, 1.4% hits; recombinant CYP2C9, luciferin-H conversion, luminescence; active compounds read high; factor 1 = untreated enzyme, 0 = blocked; activation factor at 5 µM;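 active means activation factor of 2 or more for CYP2C9 at a 5 µM dose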
CYP2C19 act: activators of human cytochrome P450 2C19; P33261; recombinant CYP2C19, luciferin-H EGE luminescence; active compounds read high; 0 = fully inhibited enzyme, 1 = untreated enzyme; activation factor at 5 µM; 96,000 tested, under 10 active; AID 1025;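 active means activation factor of at least 2 at 5 µM in the primary screen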
Hits are given with their value; n = inactive; x = not tested or not shown. Rows were chosen to be rich in hits. Some 32% of all compounds tested hit in one or more screens of this group. Unless noted, no stated cut-off is given here; in the data, active means inhibition above about 30%; inactive means the rest.

SMILES | CYP2C19 inhib | CYP2C9 inh | PostGolgi ctrl | PostGolgi yeast | CYP2C9 act | CYP2C19 act
COc1ccc(NC(=O)CN2CCN(S(=O)(=O)c3ccc(C(C)C)cc3)CC2)cc1OC | n | n | n | n | n | n
O=C(Nc1ccccc1)OCCOc1ccccc1 | 85 | n | n | n | n | n
Cc1ccccc1-c1ccc(Nc2ccc(N3CCOCC3)cc2)nn1 | n | 58.2 | n | n | n | n
CCOc1ccccc1NC(=O)CN(c1ccc(OC)cc1)S(=O)(=O)c1c(C)noc1C | 89 | 90 | n | n | n | n
NC(=O)COC(=O)c1ccc(S(=O)(=O)N2CCCCCC2)cc1 | n | n | n | n | n | n
Cc1ccc(C)c(N2CCN(C(=O)c3cc4sccc4n3C)CC2)c1 | n | n | 35.7 | n | n | n
C=CCn1c(SCC(=O)Nc2ccccc2OC)nnc1-c1ccccn1 | x | x | n | n | x | x
COc1cccc(C(=O)CSc2nnc(COc3cccc4cccnc34)o2)c1 | n | n | n | n | n | n
O=C1N2CCSC2=NC1(NS(=O)(=O)c1ccccc1)C(F)(F)F (stereo unspecified) | n | n | n | n | n | n
CCCNC(=O)C1CNc2ccccc2O1 (stereo unspecified) | n | n | n | n | n | n
COC(=O)c1ccccc1NC(=O)COC(=O)c1ccc(C)c(NC(=O)c2ccco2)c1 | 56.8 | 75.0 | n | n | n | n
c1ccc(COc2ccc(Nc3ncnc4nc[nH]c34)cc2)cc1 | n | n | 70 | n | n | n
O=C(c1cc2ccccc2oc1=O)N1CCN(c2ccccn2)CC1 | 77 | n | n | n | n | n
C/[N+]([O-])=C1\Cc2ccccc2C1=O | n | n | n | n | n | n
O=C(CSCc1ccc(F)cc1)Nc1nc2c(s1)CCCC2 | n | n | n | n | n | n
C=CCn1c(Cc2cccs2)nnc1SCC(=O)Nc1cc(OC)cc(OC)c1 | 79 | n | n | n | n | n
CC(=O)Nc1cccc(NC(=O)CSc2nnnn2Cc2ccccc2)c1 | n | n | n | n | n | n
CCn1c2ccccc2c2nnc(SCC(=O)NCc3cccs3)nc21 | 96 | n | n | n | n | n
O=C(CSc1nnc(CCc2nc3ccccc3[nH]2)n1-c1ccccc1)NCc1ccco1 | n | 75 | n | n | n | n
Cc1c(C(=O)Nc2ccc(Cl)cn2)oc2ccccc12 | x | x | 31 | n | x | x
CC1(C)C(=O)OC(c2c(F)c(F)c(F)c(F)c2F)C2(CCCCC2)C1=O (stereo unspecified) | n | n | n | n | n | n
Cc1cc(=O)[nH]c(SCC(=O)Nc2ccc(S(=O)(=O)N3CCCCC3)cc2)n1 | n | 80 | n | n | n | n
O=C1c2ccccc2CN1CCNS(=O)(=O)c1ccc(Cl)cc1 | n | n | n | n | n | n
COC(=O)/C(=C\Nc1ccc(Cl)cc1Cl)NC(=O)c1ccc(Cl)cc1Cl | n | n | n | n | n | n
Cc1nn(-c2ccccc2)c2sc(C(=O)O)cc12 | n | n | n | n | n | n
SMILES | CYP2C19 inhib | CYP2C9 inh | PostGolgi ctrl | PostGolgi yeast | CYP2C9 act | CYP2C19 act
CCOC(=O)c1c(NC(=O)CSc2nnc(-c3ccncc3)n2Cc2ccco2)sc(C)c1C | 84 | 87 | n | n | n | n
COc1ccc(NC(=O)CCN2C(=O)c3ccccc3S2(=O)=O)cc1 | n | n | n | n | n | n
COC(=O)c1cc2occc2n1CC(=O)N(C)C1CCCCC1 | n | n | n | n | n | n
Cc1ccc(S(=O)(=O)c2nc(S(C)(=O)=O)sc2N(C)C)cc1 | n | n | n | n | n | n
N#CC(c1ccc(F)cc1)c1ccc(C(=O)c2ccccc2)cc1 (stereo unspecified) | 76 | 91 | n | n | n | n
CCC(C)c1ccc(S(=O)(=O)N2CCN(C(=O)COc3ccc4c(C)cc(=O)oc4c3)CC2)cc1 (stereo unspecified) | n | n | n | n | n | n
Cc1onc(-c2c(F)cccc2Cl)c1C(=O)Nc1ccc(S(=O)(=O)Nc2ncccn2)cc1 | n | n | n | n | n | n
O=c1c2ccccc2nc(-c2ccccc2)n1CCCN1CCOCC1 | n | n | n | n | n | n
COc1ccc(S(=O)(=O)CCc2nc3ccccc3s2)cc1 | 76 | n | n | n | n | n
C=CCN(CC(=O)Nc1c(C)cccc1CC)C(=O)SCCC | 65 | n | n | n | n | n
COc1cccc(Oc2ccc(N)cn2)c1 | n | n | n | n | n | n
CCOC(=O)Cn1c(=O)oc2cc(S(=O)(=O)N(CCN(C)C)Cc3ccccc3)ccc21 | n | n | n | n | n | n
COC(=O)c1c(NC(=O)c2ccc(S(=O)(=O)N3CCOCC3)cc2)sc2c1CCN(C)C2 | x | x | n | n | x | x
CCOC(=O)c1cccc(NC(=O)C2CCCN2S(=O)(=O)c2cccc3cccnc23)c1 (stereo unspecified) | n | 91 | n | n | n | n
CCOCCCNC(=O)C1CCN(C(=O)N(C)C)CC1 | n | n | n | 43.4 | n | n
COC(Cn1c(C)c(C(C)=O)c(C(C)=O)c1C)OC | n | n | n | n | n | n
Cc1cc(C)c(C#N)c(SCS(=O)Cc2ccc(Cl)cc2)n1 (stereo unspecified) | 95 | 59 | 38 | n | n | n
Oc1c(C(c2cccs2)N2CCC3(CC2)OCCO3)sc2ncnn12 (stereo unspecified) | 87 | 58 | n | n | n | n
CC(=O)N1CCN(C(=S)c2ccc([N+](=O)[O-])cc2)CC1 | 51 | n | n | n | n | n
COc1ccccc1/C=C/C(=O)NCC(=O)N/N=C/c1cc(Br)ccc1OC | n | 53 | n | n | n | n
O=C1CCCC2=C1C(c1ccncc1)c1c(nc(SCc3ccccc3)[nH]c1=O)N2 (stereo unspecified) | 87.2 | 90.4 | n | n | n | n
CC1=C(OC(=O)c2ccc(Br)cc2)C(C)(C)C(c2ccccc2)OC1=O (stereo unspecified) | 97.9 | 97.2 | n | n | n | n
COc1ccc(-n2c(=O)c3ccccc3n(CC(=O)NC3CCCC3)c2=O)c(OC)c1 | n | n | n | n | n | n
CCOC(=O)c1c(NC(C)=O)no[n+]1[O-] | x | x | n | n | x | x
CCCC(=O)Nc1c2c(nn1-c1ccc(C)cc1C)CSC2 | n | n | n | n | n | n
SMILES | CYP2C19 inhib | CYP2C9 inh | PostGolgi ctrl | PostGolgi yeast | CYP2C9 act | CYP2C19 act
CCc1ccccc1NC(=S)N1CCC(C(=O)c2ccc(F)cc2)CC1 | n | n | n | n | n | n
O=C(c1ccc2c(c1)OCCO2)C1CCN(S(=O)(=O)c2ccccc2F)CC1 | n | n | n | n | n | n
CC1CCCCC1NC(=O)CSc1nnnn1-c1ccccc1 (stereo unspecified) | 89.4 | n | n | 37.9 | n | n
CCOc1ccccc1NC(=O)CN1C(=O)COc2ccc(Cl)cc21 | 50 | n | n | n | n | n
COc1ccc(CNC(=O)[C@H](C)NC(=O)C2CCN(S(=O)(=O)c3ccc(C)cc3)CC2)cc1 | n | n | n | n | n | n
CSC(=NNC(=O)c1ccc(O)cc1)SC | n | n | n | n | n | n
CSc1cccc(NC(=O)CSc2nc3ccccc3o2)c1 | 53.3 | n | n | n | n | n
CC(=O)c1cc(-c2ccccc2)n(CC(=O)NCc2cccs2)c1C | 88 | n | n | n | n | n
Cc1ccccc1N(Cc1ccccc1F)S(C)(=O)=O | 95 | 70 | n | n | n | n
